63 molecules from ChEMBL document CHEMBL3988442, “University of Dundee, Small-Polar-MMV Screening Library” (2021) can be followed below.

In all, about 48,000 compounds went through this assay and about 13,000 (27%) showed an effect of 50% or more. This is one part of the list.

This test deals with Wolbachia pipientis. In words: Anti-Wolbachia Cell-Based Screen. It counts as functional. Details: scale not given: in the data most compounds retested in dose-response had high values. As to conditions: 5 µM.
With `COCC(C)NCc1nc(-c2ccc(C)cc2)c(-c2ccccn2)[nH]1` (stereo not drawn), the “Percent Effect” value is 22.14%.

As to `Cc1ccc(C(=O)N2C[C@@H](NS(C)(=O)=O)[C@H](C(C)C)C2)cc1O`, the “Percent Effect” value is given as 5.531%.

`NC(=O)N1CCCC(C(=O)N2CCN(c3nsc4ccccc34)CC2)C1` (stereo not drawn): the “Percent Effect” value turned out to be 111.8%.

In the case of `O=C(c1ccc(OCC2CC2)nc1)N1CCCC(n2cncn2)C1` (stereo not drawn), the “Percent Effect” value is -8.592%.

With `O=C(O)c1csc(S(=O)(=O)Nc2cccc(OCC(F)(F)F)c2)c1`, the “Percent Effect” value was 12.1%.

As for `CCC(C)(CO)NC(=O)Nc1cc2c(cc1SC)OCCO2` (stereo not drawn), the “Percent Effect” value is given as -5.152%.

In the case of `CCN1C(=O)C2(CCOCC2)c2cc(NC(=O)c3cnccn3)ccc21`, the “Percent Effect” value came to -0.09306%.

As to `Cc1noc(C(C)C)c1C(=O)NCCCN1CCNCC1.Cl`, the “Percent Effect” value is 114.5%.

Consider `CC(C)CN1CCC2(CCN(Cc3nccs3)CC2)C1=O.O=C(O)C(F)(F)F`, for which the “Percent Effect” value is reported as 1.148%.

Take `Cc1nonc1CN(C)Cc1c[nH]nc1-c1ccc(F)cc1F`: the “Percent Effect” value turned out to be 1.804%.

As for `O=C(CSc1ccccc1)Nc1cnn(CC(=O)N2CCCO2)c1`, the “Percent Effect” value is 2.043%.

On to `O=C(O)C(F)(F)F.c1ccc(OCc2nnn3c2CN(c2ncccn2)CCC3)nc1`, for which the “Percent Effect” value was -15.4%.

Turning to `CN1CCOC(C(=O)N2CCC3(CCCC3)CC2)C1` (stereo not drawn), the “Percent Effect” value was found to be -33.61%.

Take `CC(C)c1ncc(CN2CCC(c3n[nH]cc3C(=O)N(C)C)C2)cn1` (stereo not drawn): the “Percent Effect” value was 128.3%.

As for `Cc1cc(=O)[nH]c(-c2cccc(CN3CCCN4CCCC4C3)c2)n1` (stereo not drawn), the “Percent Effect” value is recorded as -8.166%.

Take `CC(=O)NC(Cc1c[nH]c2cc(F)ccc12)C(=O)Nc1cnn(C)c1` (stereo not drawn): the “Percent Effect” value is given as -8.595%.

Take `CNS(=O)(=O)c1cccc(CNC(=O)c2cc(C)no2)c1`: the “Percent Effect” value came out at 131.9%.

Regarding `c1cnc(N2CCC(C3CCN(CCCn4cccn4)C3)CC2)nc1` (stereo not drawn), the “Percent Effect” value is listed as 5.409%.

Take `COc1ncccc1CNC(=O)N1CCC(CN2CCOCC2)CC1`: the “Percent Effect” value is -11.8%.

On to `Cc1cccc2c1nc(CCO)n2-c1ccc(N)nc1`, for which the “Percent Effect” value was -17.09%.

For `COc1cccc(CNCC2CN(C)CCO2)c1` (stereo not drawn), the “Percent Effect” value came to 98.93%.

`Cc1nnc(SCC(=O)NCC(c2ccccc2Cl)N(C)C)s1` (stereo not drawn): the “Percent Effect” value is recorded as -0.8898%.

Take `CCc1nnc(CN(C)c2nccc(N3CCCC(O)C3)n2)o1` (stereo not drawn): the “Percent Effect” value is on record as 80.06%.

As for `Cc1noc(C)c1CNC(=O)C(C)Oc1ccccc1F` (stereo not drawn), the “Percent Effect” value is on record as -0.2471%.

Take `COc1ccc(C)cc1CN1CCN(Cc2nccn2C)C(C)C1` (stereo not drawn): the “Percent Effect” value came to -12.47%.

For `CCOc1cc(C)nc(N2CCN(C(=O)CC)CC2)n1`, the “Percent Effect” value was -2.122%.

`O=C1[C@H]2CC[C@H](CN(C3CSCCSC3)C2)N1Cc1cscn1`: the “Percent Effect” value is on record as 1.539%.

As to `Cn1cc(N2C(=O)CC[C@@H]3[C@H]2CCN3Cc2nccs2)cn1.O=C(O)C(F)(F)F`, the “Percent Effect” value is 92.26%.

As to `COCCC(=O)N1CCn2c(COCC3CC3)cnc2C1C` (stereo not drawn), the “Percent Effect” value was -18.59%.

As to `CCc1nc(NC(=O)NCCc2cscn2)nn1C`, the “Percent Effect” value is -7.78%.

For the molecule `CN(C)c1ncc(NS(=O)(=O)c2ccc(OC(F)(F)F)cc2)cn1`, the “Percent Effect” value is listed as 123.3%.

Take `CCOc1nc2cccnc2n(CC(=O)NCCOC)c1=O`: the “Percent Effect” value is given as -3.624%.

On to `Cc1ccc2c(c1)C1(CCNCC1)CN2C(=O)C(C)C`, for which the “Percent Effect” value is recorded as -27.38%.

Consider `O=C(NCc1cccc(F)c1)N1CCc2ncnc(NC3CC3)c2CC1`, for which the “Percent Effect” value turned out to be 117.5%.

Regarding `CN1CC(c2ccccc2)CC12CCN(C(=O)c1ccc(F)cc1)CC2` (stereo not drawn), the “Percent Effect” value is recorded as -4.742%.

With `CC(C)CCn1ccc(NC2CCSC2)n1` (stereo not drawn), the “Percent Effect” value is -1.669%.

With `CC(C)(C)n1ncc(NCC(O)c2ccccc2C(F)(F)F)c(Cl)c1=O` (stereo not drawn), the “Percent Effect” value was 100.7%.

As to `O=C(Cn1ccc2ccccc21)N1CCC(Oc2ncccc2Br)CC1`, the “Percent Effect” value is recorded as 10.7%.

As for `CCCC1c2cccn2CCN1S(=O)(=O)N1CCOCC1` (stereo not drawn), the “Percent Effect” value turned out to be 118.3%.

Turning to `O=C(O)C(F)(F)F.O=C(O)C(F)(F)F.O=C(O)C(F)(F)F.c1cc(CN2CCOCC3(C2)CN(Cc2nccs2)CCO3)ccn1` (stereo not drawn), the “Percent Effect” value is recorded as -17.66%.

In the case of `COc1ccc2c(c1)CCCC2CC(=O)O` (stereo not drawn), the “Percent Effect” value is -1.038%.

For `COC(=O)C(C)(C)C(C)(C)NC(=O)Nc1nnc(-c2ccccn2)s1`, the “Percent Effect” value was -11.99%.

On to `COc1ccccc1CN1CC[C@]2(C[C@H](OC)CO2)C1.O=C(O)C(F)(F)F`, for which the “Percent Effect” value was 9.484%.

With `CCOc1c(Br)cc(CNCCc2nnc3n2CCCCC3)cc1OC.Cl`, the “Percent Effect” value is reported as 15.42%.

In the case of `CCOC(=O)C1CC2(CCCCC2)N2CCC(=O)N12` (stereo not drawn), the “Percent Effect” value is listed as 121.9%.

Regarding `CCS(=O)(=O)CCNC(=O)[C@@]12CNC[C@@H]1CN(C1CCCC1)C2`, the “Percent Effect” value is on record as 17.06%.

Consider `CC(C)CCNC(=O)C1CCCN1C(=O)Nc1cccc(F)c1` (stereo not drawn), for which the “Percent Effect” value was found to be 134.2%.

In the case of `CC(NC(=O)CCN1CCOC1=O)(c1ccccc1)c1ccccc1`, the “Percent Effect” value is reported as 8.215%.

As for `CC(O)CN1CCN(C(=O)c2cn(-c3ccccc3Cl)nn2)CC1` (stereo not drawn), the “Percent Effect” value is reported as 5.18%.

Take `CCNC(=O)N1CC[C@H]2CC(=O)N(C3CCCCC3)CC[C@H]2C1`: the “Percent Effect” value was 0.2272%.

Regarding `CCOC(=O)c1coc(N2CCN(Cc3cccc(OC)c3)C(=O)C2)n1`, the “Percent Effect” value was -20.43%.

With `Cc1nocc1C(=O)N1CCc2c(CN(C)C)nn(C)c2C1`, the “Percent Effect” value amounted to 93.65%.

On to `CCSCCNc1nc(-c2ccccn2)nc2c1c(C)nn2C`, for which the “Percent Effect” value was determined as -9.72%.

In the case of `Cn1cccc1CNCc1nnc2n1CCCC2C(F)(F)F` (stereo not drawn), the “Percent Effect” value is -16.29%.

As for `CCOC1CCN(C(=O)c2csc(S(N)(=O)=O)c2)CC1`, the “Percent Effect” value is listed as 18.04%.

As for `Cc1nnc([C@@H]2CC[C@@H]3[C@@H](CCN3C3CCOCC3)O2)o1`, the “Percent Effect” value is given as -2.772%.

In the case of `O=S(=O)(c1ccc(Cl)cc1)N1CCOC[C@H](Oc2cnccn2)C1`, the “Percent Effect” value is -1.113%.

Regarding `CCOCCOCc1cccc(CNc2cncc(-n3cccn3)n2)c1`, the “Percent Effect” value is listed as 5.599%.

For the molecule `Cc1cc(C)n(CC2CCCN2Cc2ncc(C(C)(C)C)o2)n1` (stereo not drawn), the “Percent Effect” value was 98.37%.

Consider `Cc1ccc2cc(CN(C)Cc3ccccn3)c(=O)[nH]c2c1`, for which the “Percent Effect” value was 3.618%.

Regarding `CCN(CC)C(=O)C1CCCN(c2ncnc3oc(C)nc23)C1` (stereo not drawn), the “Percent Effect” value is 73.24%.

As for `Cc1noc2ncc(C(=O)NCC3CCN(C(C)C)C3)cc12` (stereo not drawn), the “Percent Effect” value is on record as -9.955%.

Regarding `CCn1nc2c(cc1=O)CN(c1nc3ccccc3s1)CC2`, the “Percent Effect” value is 17.49%.
